# Records with an inconclusive call do not appear. Active and inactive are the calls of the source. Unless noted, calls follow the shape of the dose curve; as a rule, active = well fitted curve in the direction sought with a large enough effect; inconclusive = small, poorly fitted or top-dose-only effect, or another doubt; inactive = no such curve, though single readings can be large; an effect the other way counts as inactive or inconclusive.
# How the values were obtained:
# [1] = target: Lysosomal acid glucosylceramidase (Homo sapiens) (UniProt P04062); assay: Glucocerebrosidase-p2 (AID 348; in the data active = potency below about 10 µM; also: potency is read from the fitted curve at half-maximal effect); conditions: purified GBA, blue fluorogenic substrate, 40 min
# Chain of Lysosomal acid glucosylceramidase (Homo sapiens) (P04062 whole entry, looked up): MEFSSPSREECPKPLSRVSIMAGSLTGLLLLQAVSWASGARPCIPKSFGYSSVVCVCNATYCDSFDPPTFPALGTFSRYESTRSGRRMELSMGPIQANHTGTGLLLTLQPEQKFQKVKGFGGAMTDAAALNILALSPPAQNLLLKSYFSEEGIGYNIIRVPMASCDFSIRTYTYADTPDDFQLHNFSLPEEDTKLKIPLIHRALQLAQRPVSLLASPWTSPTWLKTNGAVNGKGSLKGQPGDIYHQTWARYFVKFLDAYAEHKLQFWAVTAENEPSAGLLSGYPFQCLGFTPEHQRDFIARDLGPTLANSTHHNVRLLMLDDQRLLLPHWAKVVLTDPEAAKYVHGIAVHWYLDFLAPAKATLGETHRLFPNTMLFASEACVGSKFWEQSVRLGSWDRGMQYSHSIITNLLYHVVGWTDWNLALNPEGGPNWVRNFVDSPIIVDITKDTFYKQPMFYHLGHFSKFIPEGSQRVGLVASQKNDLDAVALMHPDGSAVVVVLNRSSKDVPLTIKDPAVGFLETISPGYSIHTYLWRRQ
# Procedure, shortened: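 Compounds titrated from 0.6 nM upwards against 0.2 nM enzyme in pH 5.9 citric acid/KH2PO4, taurocholate, tween-20; blue fluorogenic substrate 80 uM, 40 min room temperature, stopped and read Ex 365/Em 440 for AC50.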
# [2] = AP1 Signaling Pathway (AID 357; active = well fitted curve in either direction with a large enough effect, not every such curve was filed as active;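 also: ME-180 reporter cells stimulated with EGF at its EC50 level; % is scaled to controls: 0 for no effect and ±100 for the full control effect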); conditions: ME-180 AP-1-bla reporter, EGF-induced, beta-lactamase ratio, 5 h; at 7.69 µM (top of the series) unless noted
# Procedure, shortened: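 AP-1-bla ME-180 cells, Opti-MEM + 0.5% dialyzed FBS, plated overnight 37 °C. Cpd titration + EC50 EGF, 5 h 37 °C. CCF4 2.5 h RT; ex 405, em 460/530 ratio → %activity, AC50.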
# [3] = target: Cytochrome P450 1A2 (Homo sapiens) (UniProt P05177); assay: p450-cyp1a2 (AID 410; calls by dose curve; also: potency is read from the fitted curve at half-maximal effect); conditions: recombinant CYP1A2, luciferin-ME demethylation, luminescence; series mostly up to 57 µM
# Chain of Cytochrome P450 1A2 (Homo sapiens) (P05177 whole entry, looked up): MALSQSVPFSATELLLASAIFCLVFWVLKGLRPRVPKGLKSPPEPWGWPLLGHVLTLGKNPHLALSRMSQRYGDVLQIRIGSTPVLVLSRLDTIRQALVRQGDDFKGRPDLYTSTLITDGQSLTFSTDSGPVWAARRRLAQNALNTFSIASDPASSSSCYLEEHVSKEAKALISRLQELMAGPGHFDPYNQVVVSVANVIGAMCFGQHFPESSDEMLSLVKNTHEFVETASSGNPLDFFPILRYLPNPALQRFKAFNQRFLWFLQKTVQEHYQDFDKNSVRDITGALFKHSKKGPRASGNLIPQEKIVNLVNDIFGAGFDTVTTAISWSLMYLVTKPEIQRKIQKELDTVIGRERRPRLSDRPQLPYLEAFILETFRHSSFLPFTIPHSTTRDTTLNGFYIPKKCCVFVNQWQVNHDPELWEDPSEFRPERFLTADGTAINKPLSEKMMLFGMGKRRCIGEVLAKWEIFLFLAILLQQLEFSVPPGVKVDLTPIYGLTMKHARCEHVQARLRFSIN
# Procedure, shortened: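 Inhibition was calculated relative to 57 uM furafylline (full inhibition). The reaction used human CYP1A2 at 20nM with Luciferin-ME at its Km, 100uM, driven by an NADPH-regenerating system for 60 min at room temperature.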
# [4] = Stat Signaling Pathway (AID 446; active = well fitted curve in either direction with a large enough effect, not every such curve was filed as active;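 also: ME-180 cervical cancer cells given 40 pM IL-6 alongside compound; SIE-controlled beta-lactamase reporter measured as 460/530 nm FRET emission ratio; % is scaled to controls: 0 for no effect and ±100 for the full control effect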); conditions: ME-180 SIE beta-lactamase reporter, IL-6 stimulated, 5 h; at 7.69 µM (top of the series) unless noted
# Procedure, shortened: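 ME-180 cells carrying a SIE-driven beta-lactamase reporter are stimulated with 40 pM IL-6 for 5 h at 37C in the presence of compound. The 460/530 nm FRET substrate ratio is read after 2.5 h at RT. Data are normalised to 300 pM IL-6 and to 125 nM JAK inhibitor controls.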
# [5] = target: Glucocorticoid receptor (Homo sapiens) (UniProt P04150); assay: GR-GFP Redistribution (AID 450;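 active = compounds whose dose series gives a full or clear partial fitted curve of increased nuclear translocation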; also: potency is read from the fitted curve at half-maximal effect); conditions: U2OS GR-GFP nuclear translocation, laser cytometry, 2 h
# Chain of Glucocorticoid receptor (Homo sapiens) (P04150 whole entry, looked up, the tested form may be a part): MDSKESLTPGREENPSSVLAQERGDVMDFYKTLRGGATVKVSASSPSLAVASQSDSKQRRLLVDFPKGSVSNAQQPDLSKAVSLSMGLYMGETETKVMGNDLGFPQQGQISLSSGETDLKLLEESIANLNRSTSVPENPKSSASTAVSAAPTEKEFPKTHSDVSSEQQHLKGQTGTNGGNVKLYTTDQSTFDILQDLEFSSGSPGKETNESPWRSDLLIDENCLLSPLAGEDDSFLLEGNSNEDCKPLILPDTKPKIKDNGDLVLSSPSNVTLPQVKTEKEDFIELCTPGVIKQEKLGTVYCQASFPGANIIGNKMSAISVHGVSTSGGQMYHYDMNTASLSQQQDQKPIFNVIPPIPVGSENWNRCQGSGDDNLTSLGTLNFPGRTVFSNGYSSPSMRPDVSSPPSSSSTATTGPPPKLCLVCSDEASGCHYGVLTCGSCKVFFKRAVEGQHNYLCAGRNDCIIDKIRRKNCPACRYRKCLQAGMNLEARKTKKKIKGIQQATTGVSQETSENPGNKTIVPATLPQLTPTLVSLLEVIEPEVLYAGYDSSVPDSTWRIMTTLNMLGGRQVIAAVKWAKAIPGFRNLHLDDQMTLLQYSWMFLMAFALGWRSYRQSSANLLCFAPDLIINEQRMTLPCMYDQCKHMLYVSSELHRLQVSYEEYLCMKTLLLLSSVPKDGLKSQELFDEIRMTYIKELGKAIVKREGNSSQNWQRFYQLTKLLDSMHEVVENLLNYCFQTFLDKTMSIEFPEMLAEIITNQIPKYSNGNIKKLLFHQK
# [6] = target: Glucocorticoid receptor (Homo sapiens) (UniProt P04150); assay: GR-EFC Redistribution (AID 451; calls by dose curve; also: potency is read from the fitted curve at half-maximal effect); conditions: CHO-K1 GR-EFC translocation, beta-gal luminescence, 2 h
# Procedure, shortened: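 CHO-K1 cells expressing nuclear EA and GR-ED fragments of b-gal; compounds titrated up to 46 uM final, 2 h at 37 C. GR nuclear translocation read as complemented b-gal luminescence after 1 h RT detection.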
# [7] = target: Mitogen-activated protein kinase 10 (Mus musculus) (UniProt Q61831); assay: JNK3 AlphaScreen Assay (AID 530; active = well fitted curve in either direction with a large enough effect, not every such curve was filed as active;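 also: kinase came from lysate of stimulated human HepG2 cells; signal reports phosphorylation of biotinylated GST-cJun 1-79 at Ser73 with 10 µM ATP; % is scaled to controls: 0 for no effect and ±100 for the full control effect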); conditions: JNK3 lysate, c-Jun phosphorylation; series mostly up to 57.1 µM
# Procedure, shortened: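 qHTS format: compounds tested as titrations against IL-1beta/TNF-alpha-activated HepG2 lysate JNK3 with biotin-GST-cJun substrate and 10 uM ATP at room temperature. Loss of anti-phospho-cJun AlphaScreen signal indicates inhibition.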
# [8] = target: Cytochrome P450 3A4 (Homo sapiens) (UniProt P08684); assay: qHTS Assay for Activators of Cytochrome P450 3A4 (AID 885); conditions: recombinant CYP3A4, Luciferin-PPXE luminescence, 60 min; series mostly up to 57.1 µM; also: nearly all actives have a fitted effect of over 65% in size
# Chain of Cytochrome P450 3A4 (Homo sapiens) (P08684 whole entry, looked up): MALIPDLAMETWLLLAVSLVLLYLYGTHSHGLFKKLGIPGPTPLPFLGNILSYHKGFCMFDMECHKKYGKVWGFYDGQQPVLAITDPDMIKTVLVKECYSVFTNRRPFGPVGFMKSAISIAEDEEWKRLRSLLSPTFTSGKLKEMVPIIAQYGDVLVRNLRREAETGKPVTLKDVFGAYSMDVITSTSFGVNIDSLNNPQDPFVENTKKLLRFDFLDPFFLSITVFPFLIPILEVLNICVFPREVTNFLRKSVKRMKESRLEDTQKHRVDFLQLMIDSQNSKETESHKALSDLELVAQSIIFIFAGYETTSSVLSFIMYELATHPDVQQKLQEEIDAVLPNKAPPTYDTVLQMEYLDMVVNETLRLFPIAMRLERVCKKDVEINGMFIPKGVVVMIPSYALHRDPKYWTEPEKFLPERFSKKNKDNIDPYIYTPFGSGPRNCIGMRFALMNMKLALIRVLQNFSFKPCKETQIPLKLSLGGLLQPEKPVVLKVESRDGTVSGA
# Procedure, shortened: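 Human CYP3A4 (20 nM) with Luciferin-PPXE at 25 uM (its KM) in 200 mM KPO4; 10 min compound preincubation, then NADPH regeneration and 60 min reaction at RT. Luciferin read by luminescence; normalized to 57 uM ketoconazole full inhibition.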
# [9] = Confirmation and Secondary Assay for Modulators of Hemoglobin Beta Chain Splicing at IVS2 654 locus (AID 910); conditions: HeLa EGFP-654 splicing reporter, GFP fluorescence, 48 h; series mostly up to 38.3 µM;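 also: HeLa cells stably carrying EGFP split by mutant beta-globin IVS2-654 intron; % of control where 0% means no effect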
# Procedure, shortened: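 HeLa cells stably expressing EGFP interrupted by β-globin IVS2-654 intron, seeded overnight in Opti-MEM/2% FCS, then treated 2 days at 37 °C. Restored splicing read as total peak GFP intensity per well by laser scanning cytometry (488 nm excitation, 500–520 nm emission); 500 nM antisense PNA as control.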
# [10] = Confirmation and Secondary Assay for Modulators of Hemoglobin Beta Chain Splicing at IVS2 705 locus (AID 930); conditions: HeLa EGFP-705 splicing reporter, GFP fluorescence, 48 h; series mostly up to 38.3 µM;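 also: HeLa cells stably expressing the EGFP-705 splicing reporter; GFP fluorescence per well restored by corrected splicing of the IVS2-705 intron in EGFP; % of control where 0% means no effect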
# Procedure, shortened: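 HeLa EGFP-705 reporter; 500 cells/well, o/n 37C 5% CO2; cpd 2 d; 488 ex/500-520 em laser scan; total peak GFP intensity/well. Ref: 500 nM […] antisense PNA.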
# [11] = qHTS Assay for Lipid Storage Modulators (AID 1519; calls by dose curve); conditions: Drosophila S3 cells, BODIPY lipid droplet/cell ratio, laser cytometry, cells loaded with oleic acid; for activity change, negative = inhibition: at 57.5 µM (top of the series)
# Procedure, shortened: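 Cells seeded at 5,000 per well were treated with compounds over a concentration series and loaded with oleic acid (400 uM, as added). Lipid droplet fluorescence (488 nm excitation, 500-530 nm channel) was read by laser-scanning cytometry and normalized to 20 uM Triacsin C.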
# [12] = target: Ubiquitin carboxyl-terminal hydrolase 1 (Homo sapiens) (UniProt O94782); assay: Inhibitors of USP1/UAF1: Pilot qHTS (AID 504865); conditions: purified USP1/UAF1, Ub-rhodamine cleavage fluorescence; series mostly up to 54.9 µM;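 also: rhodamine fluorescence freed from ubiquitin-rhodamine substrate followed over time; top concentration of the series differs between compounds; % is scaled to controls: 0 for no effect and ±100 for the full control effect; nearly all actives have a fitted effect of over 35% in size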
# Chain of Ubiquitin carboxyl-terminal hydrolase 1 (Homo sapiens) (O94782 whole entry, looked up): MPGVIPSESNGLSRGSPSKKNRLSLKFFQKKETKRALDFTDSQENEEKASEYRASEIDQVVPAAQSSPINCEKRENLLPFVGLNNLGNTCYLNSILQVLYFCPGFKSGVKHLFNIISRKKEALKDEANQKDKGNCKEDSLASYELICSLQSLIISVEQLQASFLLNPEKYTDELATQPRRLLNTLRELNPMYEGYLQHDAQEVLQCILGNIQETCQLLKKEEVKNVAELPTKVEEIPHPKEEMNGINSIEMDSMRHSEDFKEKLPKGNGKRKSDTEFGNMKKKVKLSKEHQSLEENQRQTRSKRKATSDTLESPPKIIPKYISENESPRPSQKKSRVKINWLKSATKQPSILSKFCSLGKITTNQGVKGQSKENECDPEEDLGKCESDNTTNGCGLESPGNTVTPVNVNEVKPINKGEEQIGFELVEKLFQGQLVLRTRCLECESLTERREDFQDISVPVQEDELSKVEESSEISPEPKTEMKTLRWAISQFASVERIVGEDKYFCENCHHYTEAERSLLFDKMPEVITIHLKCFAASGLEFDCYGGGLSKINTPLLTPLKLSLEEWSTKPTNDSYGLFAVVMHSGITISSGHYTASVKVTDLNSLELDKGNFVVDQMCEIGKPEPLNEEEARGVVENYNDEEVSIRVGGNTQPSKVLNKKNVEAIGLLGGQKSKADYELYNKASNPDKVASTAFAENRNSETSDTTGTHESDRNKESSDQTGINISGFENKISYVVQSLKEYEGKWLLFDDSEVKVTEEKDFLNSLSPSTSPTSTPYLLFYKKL
# Procedure, shortened: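 USP1/UAF1 complex at 1 nM preincubated 15 min at room temperature with compound, then Ub-Rho substrate added at 150 nM final. Fluorescence (480/540 nm) read kinetically in 50 mM HEPES pH 7.8, 0.5 mM EDTA, 1 mM TCEP, 0.1 mg/ml BSA, 0.01% Tween-20.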
# [13] = Cell Viability qHTS for small molecule stabilizers of the endoplasmic reticulum resident proteome (AID 1508629); conditions: cell viability counter-screen, 100 nM thapsigargin for final 4 h;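 also: human SH-SY5Y neuroblastoma cells carrying the GLuc-SERCaMP reporter; compound exposure about 46 h in total before the viability read; % is scaled to controls: 0 for no effect and ±100 for the full control effect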
# [14] = Primary qHTS for small molecule stabilizers of the endoplasmic reticulum resident proteome: Secreted ER Calcium Modulated Protein (SERCaMP) assay (AID 1508630); conditions: SH-SY5Y GLuc-SERCaMP (Gaussia luciferase released on ER calcium loss) secretion, thapsigargin, luminescence; series mostly up to 38.4 µM; also: % is scaled to controls: 0 for no effect and ±100 for the full control effect
# Procedure, shortened: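 GLuc-SERCaMP-expressing SH-SY5Y cells, pretreated 16 h with compound, are challenged with thapsigargin to empty ER calcium stores; after 4 h, coelenterazine is added directly to the medium and luminescence is imaged.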
# [15] = NFAT Signaling Pathway (AID 444; active = well fitted curve in either direction with a large enough effect, not every such curve was filed as active); conditions: Jurkat NFAT-bla M1, carbachol, beta-lactamase ratio, 5 h; at 7.69 µM (top of the series) unless noted
# Procedure, shortened: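 Jurkat cells with NFAT-driven β-lactamase reporter and co-expressed M1 receptor, stimulated with carbachol (final 1 uM, ~EC50), compound titration, 5 h at 37 °C. CCF4 loaded 1 h at RT; 460/530 nm ratio gave %activity and AC50.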
# [16] = Confirmatory qHTS for small molecule stabilizers of the endoplasmic reticulum resident proteome: Secreted ER Calcium Modulated Protein (SERCaMP) assay (AID 1508628); conditions: SERCaMP secreted luciferase ER calcium/proteostasis reporter; series mostly up to 76.3 µM; also: nearly all actives have a fitted effect of over 40% in size; also: potency is read from the fitted curve at half-maximal effect
# Procedure, shortened: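 We seeded SH-SY5Y-GLuc-SERCaMP cells, added compounds (three concentrations in the primary run, eleven up to 76.6 uM in confirmation), incubated 16 h, depleted ER calcium with thapsigargin, and read luciferase 4 h later.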
# [17] = target: 3',5'-cyclic-AMP phosphodiesterase 4B (Homo sapiens) (UniProt Q07343); assay: qHTS Assay for Inhibitors of PDE-IV (AID 607; active = well fitted activation curve with a large enough effect in the main read-out, with a control signal flat, not every such curve was filed as active; also: % of control where 0% means no effect); conditions: HEK293 ACTOne CNG channel cells, membrane potential fluorescence; series mostly up to 22.9 µM
# Chain of 3',5'-cyclic-AMP phosphodiesterase 4B (Homo sapiens) (Q07343 whole entry, looked up): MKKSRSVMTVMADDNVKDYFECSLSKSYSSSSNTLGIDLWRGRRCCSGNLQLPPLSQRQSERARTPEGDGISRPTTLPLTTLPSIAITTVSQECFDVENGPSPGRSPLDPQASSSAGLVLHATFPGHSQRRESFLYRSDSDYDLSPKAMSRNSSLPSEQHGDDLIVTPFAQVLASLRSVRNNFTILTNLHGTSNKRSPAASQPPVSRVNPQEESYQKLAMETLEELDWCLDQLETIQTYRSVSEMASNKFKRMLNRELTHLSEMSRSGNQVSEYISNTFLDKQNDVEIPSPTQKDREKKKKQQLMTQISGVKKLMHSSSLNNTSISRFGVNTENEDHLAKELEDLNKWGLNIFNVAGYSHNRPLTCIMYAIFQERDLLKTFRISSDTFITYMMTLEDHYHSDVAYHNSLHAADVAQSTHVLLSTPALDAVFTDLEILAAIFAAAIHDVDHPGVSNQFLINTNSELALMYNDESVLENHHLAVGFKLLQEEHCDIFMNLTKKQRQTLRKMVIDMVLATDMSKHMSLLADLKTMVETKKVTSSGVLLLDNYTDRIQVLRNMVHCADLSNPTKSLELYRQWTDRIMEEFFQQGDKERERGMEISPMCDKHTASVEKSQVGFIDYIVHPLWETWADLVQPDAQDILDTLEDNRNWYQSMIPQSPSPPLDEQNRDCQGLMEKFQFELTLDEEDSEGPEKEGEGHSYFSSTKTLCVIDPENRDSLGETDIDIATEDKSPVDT
# Procedure, shortened: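 HEK293 ACTOne cells with CNG channel (1000/well), endogenous PDE4; membrane potential dye, compounds up to 22.9 uM final. Fluorescence Ex 535/Em 590; RO 20-1724 (100 uM final) as reference.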
# [18] = target: Cytochrome P450 3A4 (Homo sapiens) (UniProt P08684); assay: qHTS Assay for Inhibitors and Substrates of Cytochrome P450 3A4 (AID 884); conditions: recombinant CYP3A4, Luciferin-PPXE luminescence; series mostly up to 57.1 µM; also: potency is read from the fitted curve at half-maximal effect; nearly all actives have a fitted effect of over 50% in size
# Procedure, shortened: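 20 nM human CYP3A4 with 25 uM Luciferin-PPXE (at KM) in 200 mM KPO4, preincubated 10 min with compound; NADPH regeneration started a 60 min RT reaction. Luciferin detected by luminescence, normalized to 57 uM ketoconazole as full inhibition.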
# [19] = target: Cytochrome P450 2C19 (Homo sapiens) (UniProt P33261); assay: qHTS Assay for Inhibitors and Substrates of Cytochrome P450 2C19 (AID 899); conditions: recombinant CYP2C19, luciferin-H EGE luminescence; series mostly up to 57.1 µM; also: potency is read from the fitted curve at half-maximal effect; nearly all actives have a fitted effect of over 60% in size
# Chain of Cytochrome P450 2C19 (Homo sapiens) (P33261 whole entry, looked up): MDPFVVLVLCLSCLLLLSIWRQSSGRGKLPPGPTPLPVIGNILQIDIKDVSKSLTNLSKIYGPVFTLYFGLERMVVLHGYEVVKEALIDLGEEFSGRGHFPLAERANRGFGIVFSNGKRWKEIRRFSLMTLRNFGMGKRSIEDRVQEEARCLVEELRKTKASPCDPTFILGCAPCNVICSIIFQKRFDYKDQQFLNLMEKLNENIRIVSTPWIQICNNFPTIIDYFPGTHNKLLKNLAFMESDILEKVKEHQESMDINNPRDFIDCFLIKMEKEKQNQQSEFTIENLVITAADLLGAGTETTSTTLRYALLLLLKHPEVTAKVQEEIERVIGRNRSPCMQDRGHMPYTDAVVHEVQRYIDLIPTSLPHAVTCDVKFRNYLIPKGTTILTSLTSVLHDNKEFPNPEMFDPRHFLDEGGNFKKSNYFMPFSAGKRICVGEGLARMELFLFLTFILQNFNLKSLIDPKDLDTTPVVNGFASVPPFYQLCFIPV
# Procedure, shortened: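 Signal comes from luciferase acting on luciferin released by CYP2C19-mediated hydroxylation of Luciferin-H EGE, 10uM (KM). Assay mix: 5nM enzyme, 50mM KPO4; 60 min at 37C with NADPH regeneration. Data normalized against 57uM ketoconazole.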
# [20] = measured here: cell count channel max response
# [21] = measured here: lipid channel max response
smiles,measurement,setting,value
Cc1cccc(CNc2cc(-c3ccccc3CN(C)C)ncn2)c1,Potency,[1],> 11.4 µM (inactive)
same,"activity change, negative = inhibition",[2],9.15% (inactive)
same,Potency,[3],25.1 µM (active)
same,"activity, negative = inhibition",[4],11.7% (inactive)
same,Potency,[5],> 46 µM (inactive)
same,Potency,[6],> 46 µM (inactive)
same,outcome,[7],inactive
same,Potency,[8],inactive
same,outcome,[9],inactive
same,outcome,[10],inactive
same,"activity change, negative = inhibition",[11],2.35% (inactive)
same,max response,[11]; [20],2.52%
same,max response,[11]; [21],10%
same,Potency,[12],inactive
same,max response,[13],-21.4% (inactive)
COc1c(C=O)c(=O)[nH]c2c(OC)cccc12,Potency,[14],inactive
Cc1nc(-c2coc3c(O)c(O)ccc3c2=O)cs1,Potency,[14],inactive
O=C(O)c1ccccc1-c1oc2cc(O)ccc2c(=O)c1Oc1ccccc1,Potency,[14],inactive
N#CCCn1c(=O)c(CCc2ccccc2)nc2cnc(OCc3ccccc3)nc21,Potency,[1],> 11.4 µM (inactive)
same,"activity change, negative = inhibition",[2],-4.26% (inactive)
same,Potency,[3],12.6 µM (active)
same,"activity change, negative = inhibition",[15],-3.34% (inactive)
same,"activity, negative = inhibition",[4],-0.503% (inactive)
same,Potency,[5],> 9.22 µM (inactive)
same,Potency,[6],> 46 µM (inactive)
same,Potency,[8],inactive
same,Potency,[16],31.6 µM (active)
c1ccc(-c2cccc(N3CC4(CCNCC4)C3)c2)cc1,Potency,[1],> 11.4 µM (inactive)
same,"activity change, negative = inhibition",[2],14.2% (inactive)
same,Potency,[3],12.6 µM (active)
same,"activity change, negative = inhibition",[15],6.24% (inactive)
same,"activity, negative = inhibition",[4],3.73% (inactive)
same,Potency,[6],> 46 µM (inactive)
same,Potency,[17],inactive
same,"activity change, negative = inhibition",[11],-6.46% (inactive)
same,max response,[11]; [20],-7.34%
same,max response,[11]; [21],-10.1%
same,max response,[13],-13.3% (inactive)
CC1=CC2C(=O)c3cccc(O)c3C(=O)C2C(O)=C1 (stereo not drawn),Potency,[14],inactive
CC1=NN(c2ccc([N+](=O)[O-])cc2)C(=O)C1[N+](=O)[O-] (stereo not drawn),Potency,[14],inactive
O=C1CCCC2[C@@H]3CCC[N@+]4([O-])CCC[C@H](CN12)C34 (stereo partly drawn),Potency,[14],inactive
N#CCCn1c(=O)c(CCc2ccccc2)nc2cnc(Oc3cccc(Cl)c3)nc21,Potency,[1],> 11.4 µM (inactive)
same,"activity change, negative = inhibition",[15],-8.5% (inactive)
same,Potency,[5],> 9.22 µM (inactive)
same,Potency,[6],> 46 µM (inactive)
same,outcome,[7],inactive
same,Potency,[17],inactive
same,Potency,[18],0.794 µM (active)
same,Potency,[8],inactive
same,Potency,[19],6.31 µM (active)
same,max response,[13],7.03% (inactive)
COc1c2c(cc3c1C(NC(N)=O)[N+](C)(C)CC3)OCO2 (stereo not drawn),Potency,[14],inactive
CCCc1c(OCC(O)COc2ccc3c(=O)cc(C(=O)O)oc3c2CCC)ccc(C(C)=O)c1O (stereo not drawn),Potency,[14],inactive
Cc1nc2[nH]c(=O)[nH]c(=O)c2[nH]1,Potency,[14],inactive
CC1(O)/C=C\C=C(\CO)C2CC(C)(C)C2(O)CC1 (stereo not drawn),Potency,[14],inactive
COc1ccc(/C=C/c2cc(OC)c(OC)cc2CC[N+](C)(C)C)cc1,Potency,[14],inactive
COCCn1c(=O)c(-c2ccccc2)nc2cnc(OCc3ccccc3)nc21,Potency,[1],> 11.4 µM (inactive)
same,"activity change, negative = inhibition",[2],-11.6% (inactive)
same,"activity change, negative = inhibition",[15],0.0505% (inactive)
same,"activity, negative = inhibition",[4],-5.1% (inactive)
same,Potency,[5],> 9.22 µM (inactive)
same,Potency,[6],> 46 µM (inactive)
same,Potency,[17],inactive
same,Potency,[16],39.8 µM (active)
O=c1oc2cc(O)ccc2cc1-c1ccc2c(c1)OCCO2,Potency,[14],inactive
C=C1C[C@]23C[C@@]1(O)CC[C@H]2[C@@]12C=C[C@H](O)C(C)(C(=O)O1)[C@H]2[C@@H]3CC(=O)O,Potency,[14],inactive
C=C1C[C@]23CC[C@H]4C(CO)(CO)C[C@@H](O)C[C@@]4(C)[C@@H]2CC[C@H]1C3,Potency,[14],inactive
COc1ccc(-c2cnc(-c3cccnc3)o2)cc1,Potency,[14],inactive
O=c1c(-c2ccccc2)nc2cnc(N3CCNCC3)nc2n1Cc1cccs1,Potency,[1],> 11.4 µM (inactive)
same,Potency,[5],> 9.22 µM (inactive)
same,Potency,[6],> 46 µM (inactive)
same,Potency,[17],inactive
same,Potency,[16],inactive

# Reference: PubChem BioAssay (NCATS)
